biological target: GLA; experiment: pooled miR-30 sensor sort-seq; sequence = guide strand; conditions: shRNA
Also: reference of the scale not given here.

| Sequence | sensor-assay potency score (higher = more potent) |
| --- | --- |
| TTACTTGCTGATTCCAGCTGAG | 0.0513 |
| TAGACATGAATAAAGGAGCAGC | -0.359 |
| ATACTCTTTATACTTTTCCAGG | -1.52 |
| TTTATTTCCAACATCTGCATAA | -0.987 |
| TGTCACAGTAACAACCATCAAA | -0.951 |
| TTATGTGACTTCTTAACCTTGA | 0.747 |

biological target: GLCE; experiment: as above; conditions: shRNA

| Sequence | sensor-assay potency score (higher = more potent) |
| --- | --- |
| TAACATATGGTATATAACCCAC | -0.994 |
| TAAAAGGTCAAACTTGACCTTC | -0.602 |
| TTTGTTAACAGATAGGCCCTGA | 0.615 |
| TACCATACTGTTATCATCGAGT | 0.0428 |
| TTTAACATCAAAGTGAACTCAA | 0.589 |
| TTACTAGCCAATCACTAGCAGC | -1.01 |
| TAACATGTGCACATTGTGCTTA | 0.792 |
| TTATTTTGAACATCGGCACTGG | 0.23 |
| TAAAAAGTTGAACACAGTCTGC | -0.82 |
| TCAAACTTGACCTTCATCCAGA | -0.0575 |
| TTGCATATAGTATTTGATCTAA | -0.789 |
| TTACCTTTTGCAATCAACCTAA | 0.22 |

biological target: GLI3; experiment: as above; conditions: shRNA

| Sequence | sensor-assay potency score (higher = more potent) |
| --- | --- |
| TTGAGAATCGTGACCAAGGAGT | -0.494 |
| TTTGAGTGTAACAATACTGATT | -0.904 |
| TTGATCTTGGACCTCTTGTTGT | -0.765 |
| TTGTCGGCTTAGGATCTGCTGA | -0.967 |
| TCTGATGATAGTATTCTGCTGG | 0.381 |
| TTTGGTCATAGAACTGACCAGA | -0.608 |
| TTTTTCTTTTCAGTGGTCGTGG | 0.0526 |
| TATACTACCTCCATCGGTCAGA | -0.385 |
| TTGTGTCACTGAGCTGTCCTGA | -0.401 |
| TTTCGTGTCTTGCTGACTGAAG | -0.362 |

biological target: GLIPR2; experiment: as above; conditions: shRNA

| Sequence | sensor-assay potency score (higher = more potent) |
| --- | --- |
| TTATAGTTCTTGATTTCACTGT | 0.709 |
| TTCTTGCAGAGCTTCAGTGGGG | -0.474 |
| ATAGTTCTTGATTTCACTGTAC | 0.205 |
| TTCTTCCATACCATGGCCGTGA | -1.01 |
| TTTCCTGTCTGATCATAGGATG | -0.835 |
| TCATTGACAACATTCCCCGCTG | -0.0819 |
| ATCTTCTTGGTGTTCTTCCATA | -1.63 |
| TTGACAACATTCCCCGCTGGGA | -0.899 |
| TATAGTTCTTGATTTCACTGTA | 0.562 |
| TTCTTGATTTCACTGTACCATC | -1.16 |
| TGCTTGAGGATCCTCGTGCTGG | -0.832 |
| TATCTGGCCACCACAAAGGAGG | -1.73 |
